Assay results from PubChem BioAssay.
Unmarked numbers belong to inactive results. For some assays here: Results with a measured potency or affinity are listed apart. Active and inactive are the calls of the source. Unless noted, no rule for the calls is given here.

What was measured:
[1] = antimalarial activity against Dd2 strain (AID 2302;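 active = growth inhibition above 50% at the single 2 µM test dose, taken to imply half-maximal potency below 2 µM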;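 also: 0% = DMSO untreated growth and 100% = chloroquine plus artemisinin killed control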); settings: P. falciparum Dd2 in RBCs, LDH growth readout, 72 h; at 2 µM; stronger effect = higher value
[2] = human hepatoma cell viability loss – ATP luminescence, cytotoxicity control for P. falciparum antimalarial project, primary screen (AID 2303;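 active = inhibition above 50%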;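 also: 0% = DMSO wells and 100% = digitonin-killed cells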); settings: HepG2 viability, 24-48 h, at 10 µM, stronger effect = higher value
[3] = molecular target: L-lactate dehydrogenase (Plasmodium falciparum (isolate CDC / Honduras)) (UniProt Q27743); experiment: PfLDH activity inhibition – cell lysate, 3D7 strain, counter-screen for P. falciparum growth inhibition project (AID 2304);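 also: 0% = vehicle and 100% = reference inhibitor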; settings: P. falciparum 3D7 crude extract, LDH APAD/NBT absorbance; at 2 µM; stronger effect = higher value
Chain of L-lactate dehydrogenase (Plasmodium falciparum (isolate CDC / Honduras)) (Q27743 whole entry, looked up): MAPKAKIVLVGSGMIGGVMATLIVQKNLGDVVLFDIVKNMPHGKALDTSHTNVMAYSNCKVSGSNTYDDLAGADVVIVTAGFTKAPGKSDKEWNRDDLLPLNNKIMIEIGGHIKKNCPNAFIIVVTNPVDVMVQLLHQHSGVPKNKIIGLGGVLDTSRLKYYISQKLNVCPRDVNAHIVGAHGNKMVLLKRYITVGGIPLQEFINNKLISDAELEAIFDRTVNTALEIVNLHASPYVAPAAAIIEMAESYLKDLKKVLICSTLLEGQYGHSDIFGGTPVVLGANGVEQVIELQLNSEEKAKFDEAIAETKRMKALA

[4] = inhibition of 3D7 malaria parasite growth – strain 3D7 (AID 2306);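 also: 0% = DMSO wells and 100% = chloroquine plus artemisinin control wells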; settings: P. falciparum 3D7 erythrocytic growth, LDH absorbance, 72 h; at 2 µM; stronger effect = higher value
[5] = molecular target: Calcium-dependent protein kinase 1 (Plasmodium falciparum (isolate 3D7)) (UniProt P62344); experiment: PfCDPK1 kinase inhibitors, biochemical, TCAMS library (AID 1159585; cut-off not given, nearly all actives have IC50 up to about 0.98 µM;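 also: inhibitors leave more ATP so luminescence rises with inhibition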); settings: recombinant PfCDPK1, Kinase-Glo ATP depletion luminescence
Chain of Calcium-dependent protein kinase 1 (Plasmodium falciparum (isolate 3D7)) (P62344 whole entry, looked up): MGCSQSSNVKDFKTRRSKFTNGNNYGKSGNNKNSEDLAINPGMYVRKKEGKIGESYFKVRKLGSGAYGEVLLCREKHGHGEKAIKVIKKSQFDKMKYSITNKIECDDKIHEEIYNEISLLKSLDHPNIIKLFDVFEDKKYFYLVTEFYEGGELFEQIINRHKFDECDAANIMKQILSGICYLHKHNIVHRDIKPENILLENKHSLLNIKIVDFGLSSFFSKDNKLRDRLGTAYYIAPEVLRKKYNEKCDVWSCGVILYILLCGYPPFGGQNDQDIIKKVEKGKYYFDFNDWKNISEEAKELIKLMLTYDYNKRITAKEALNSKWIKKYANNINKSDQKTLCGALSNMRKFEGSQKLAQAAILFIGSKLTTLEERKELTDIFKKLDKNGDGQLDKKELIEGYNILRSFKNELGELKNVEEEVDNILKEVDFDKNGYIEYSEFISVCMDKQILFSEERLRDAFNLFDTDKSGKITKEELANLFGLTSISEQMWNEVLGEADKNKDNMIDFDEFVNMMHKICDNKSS

[6] = molecular target: Plasmodium falciparum protein kinase 6 (PK6, PF3D7_1337100) (UniProt Q8IDW1); experiment: PfPK6 kinase inhibitors, biochemical, TCAMS library (AID 1159586); settings: recombinant PfPK6, Kinase-Glo ATP depletion luminescence
Chain of Plasmodium falciparum protein kinase 6 (PK6, PF3D7_1337100) (Q8IDW1 1-305): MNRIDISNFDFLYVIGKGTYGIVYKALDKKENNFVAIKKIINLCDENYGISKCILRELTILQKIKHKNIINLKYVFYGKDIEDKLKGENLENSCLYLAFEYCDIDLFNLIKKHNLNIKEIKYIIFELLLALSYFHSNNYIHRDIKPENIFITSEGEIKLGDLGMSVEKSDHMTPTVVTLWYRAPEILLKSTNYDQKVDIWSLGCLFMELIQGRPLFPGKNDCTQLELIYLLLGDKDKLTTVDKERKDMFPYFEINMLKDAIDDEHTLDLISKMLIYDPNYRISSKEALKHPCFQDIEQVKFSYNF

[7] = molecular target: Protein kinase 7 (PK7), Plasmodium falciparum 3D7 (PF3D7_0213400) (UniProt Q7YTF7); experiment: inhibition of Plasmodium PK7 catalytic activity – biochemical, TCAMS antimalarial set, Kinase-Glo luminescence (AID 1159587); settings: recombinant PfPK7, Kinase-Glo ATP depletion luminescence
Chain of Protein kinase 7 (PK7), Plasmodium falciparum 3D7 (PF3D7_0213400) (Q7YTF7 1-343): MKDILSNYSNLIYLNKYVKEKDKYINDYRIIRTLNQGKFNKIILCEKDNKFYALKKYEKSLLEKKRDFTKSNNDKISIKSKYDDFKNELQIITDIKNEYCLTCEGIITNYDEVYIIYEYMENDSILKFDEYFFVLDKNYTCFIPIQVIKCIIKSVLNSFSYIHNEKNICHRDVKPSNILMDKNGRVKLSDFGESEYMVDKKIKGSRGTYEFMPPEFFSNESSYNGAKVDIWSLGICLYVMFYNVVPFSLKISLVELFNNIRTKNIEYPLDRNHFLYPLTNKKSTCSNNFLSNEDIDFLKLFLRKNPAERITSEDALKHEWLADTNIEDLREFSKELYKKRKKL

[8] = molecular target: Calcium-dependent protein kinase 4 (Plasmodium falciparum (isolate 3D7)) (UniProt Q8IBS5); experiment: PfCDPK4 kinase inhibitors, biochemical, TCAMS library (AID 1159588; cut-off not given, nearly all actives have IC50 up to about 0.91 µM); settings: recombinant PfCDPK4, Kinase-Glo ATP depletion luminescence
Chain of Calcium-dependent protein kinase 4 (Plasmodium falciparum (isolate 3D7)) (Q8IBS5 whole entry, looked up): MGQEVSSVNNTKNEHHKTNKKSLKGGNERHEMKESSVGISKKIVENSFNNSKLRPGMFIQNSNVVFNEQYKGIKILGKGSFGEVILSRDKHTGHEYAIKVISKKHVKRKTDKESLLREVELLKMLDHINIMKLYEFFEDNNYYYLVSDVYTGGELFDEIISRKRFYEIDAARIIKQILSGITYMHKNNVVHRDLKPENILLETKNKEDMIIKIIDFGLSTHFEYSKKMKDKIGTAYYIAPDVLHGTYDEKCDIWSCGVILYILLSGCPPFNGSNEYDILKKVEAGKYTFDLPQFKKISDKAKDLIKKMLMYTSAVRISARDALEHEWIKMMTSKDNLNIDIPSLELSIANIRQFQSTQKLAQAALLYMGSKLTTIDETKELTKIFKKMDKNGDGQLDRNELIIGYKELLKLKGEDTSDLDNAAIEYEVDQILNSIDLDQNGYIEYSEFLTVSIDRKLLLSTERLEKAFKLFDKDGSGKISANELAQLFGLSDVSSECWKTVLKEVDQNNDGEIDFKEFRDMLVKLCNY

| Compound | growth inhibition [1] | inhibition [2] | inhibition [3] [%] | growth inhibition [4] | outcome [5] | outcome [6] | outcome [7] | outcome [8] |
| --- | --- | --- | --- | --- | --- | --- | --- | --- |
| CCCCCCCCCCN1C(=O)C2C(CCCCNC(C)=O)NC3(C(=O)N(Cc4ccc(C(C)(C)C)cc4)c4ccccc43)C2C1=O (stereo unspecified) | 65% (active) | 3% | -3 | 86% (active) | inactive | inactive | inactive | inactive |
| c1ccn2c(-c3ncnc(NCc4ccc5c(c4)CCO5)n3)cnc2c1 | 47% | 12% | 0 | 86% (active) | inactive | inactive | inactive | inactive |
| COc1cc(NCC(CN)Cc2ccc3c(c2)OCO3)nc2ccccc12 (stereo unspecified) | 6% | 41% | 0 | 94% (active) | inactive | inactive | inactive | inactive |
| COc1ccc2c(c1)CC(C)(C)NC2CCCCCCCCC1NC(C)(C)Cc2cc(OC)ccc21 (stereo unspecified) | 62% (active) | 42% | 0 | 98% (active) | inactive | inactive | inactive | inactive |
| Cc1ccc(O)cc1Nc1ccnc2ccc(-c3cccc(CNCCN(C)C)c3)cc12 | 46% | -7% | -3 | 100% (active) | inactive | inactive | inactive | inactive |
| c1ccc(CCNc2ccnc(Nc3ccc4n[nH]nc4c3)n2)cc1 | 95% (active) | 33% | -4 | 101% (active) | inactive | inactive | inactive | inactive |
| CC(=O)N/N=C/[C@H](CCc1ccccc1)NC(=O)[C@H](CC(C)C)NC(=O)c1cccc(OCCN2CCOCC2)c1 | 78% (active) | 13% | -6 | 94% (active) | inactive | inactive | inactive | inactive |
| Nc1nc(N)c2c(ccc3nn(Cc4cccnc4)cc32)n1 | 0% | 41% | 0 | 96% (active) | inactive | inactive | inactive | inactive |
| Cc1cccc2[nH]c(-c3ccc(-c4cccc(CN5CCN(CCO)CC5)c4)cc3)nc12 | 55% (active) | 20% | -3 | 100% (active) | inactive | inactive | inactive | inactive |
| COc1ccc(-c2nc(NC(=O)CS(=O)(=O)c3ccc(C)cc3)sc2C)cc1 | 94% (active) | 56% (active) | 2 | 101% (active) | inactive | inactive | inactive | inactive |
| Cc1cccc2[nH]c(-c3ccc(-c4ccc(CN5CCC(C(N)=O)CC5)cc4)cc3)nc12 | 32% | 8% | 1 | 91% (active) | inactive | inactive | inactive | inactive |
| O=C(Oc1ccc(C2CNCCc3c2cc(OC(=O)c2ccc(O)cc2)c(OC(=O)c2ccc(O)cc2)c3Cl)cc1)c1ccc(O)cc1 (stereo unspecified) | 60% (active) | -2% | 0 | 90% (active) | inactive | inactive | inactive | inactive |
| Cc1nc(N/C=C/c2ccc(O)cc2)cc(N2CCCC2)n1 | 54% (active) | -11% | -2 | 93% (active) | inactive | inactive | inactive | inactive |
| CNC(=O)CNC(=O)COc1cccc2ccccc12 | -6% | 3% | -8 | 98% (active) | inactive | inactive | inactive | inactive |
| O=C(Nc1ccc(OC2CCN(Cc3ccc(F)cc3)C2)c(Cl)c1)c1ccco1 (stereo unspecified) | 97% (active) | 9% | -2 | 96% (active) | inactive | inactive | inactive | inactive |
| C=C[C@]1(C)C[C@@H](OC(=O)c2n[nH]c3ccccc3c2=O)[C@]2(C)[C@H](C)CC[C@]3(CCC(=O)[C@H]32)[C@@H](C)[C@@H]1O | 84% (active) | -6% | 0 | 96% (active) | inactive | inactive | inactive | inactive |
| COc1cc2nc(Nc3ccc4c(ccn4Cc4ccccc4)c3)nc(Nc3ccc4c(ccn4Cc4ccccc4)c3)c2cc1OC | 80% (active) | -6% | 2 | 89% (active) | inactive | inactive | inactive | inactive |
| Cc1noc(C)c1-c1ccc2c(Nc3ccccc3N3CCOCC3)c(C(=O)NCc3ccccc3)cnc2c1 | 6% | 23% | -2 | 91% (active) | inactive | inactive | inactive | inactive |
| COc1ccc(OC)c(NC(=O)CSc2nc(-c3ccccc3Cl)ns2)c1 | 32% | -8% | -1 | 95% (active) | inactive | inactive | inactive | inactive |

| Compound | growth inhibition [1] | inhibition [2] | inhibition [3] [%] | growth inhibition [4] | outcome [5] | outcome [6] | outcome [7] | outcome [8] |
| --- | --- | --- | --- | --- | --- | --- | --- | --- |
| COc1ccc(CN2CCCN(Cc3ccc(C(=O)Nc4ccc(Cl)cc4)cc3)CC2)cc1 | 3% | 46% | 0 | 91% (active) | inactive | inactive | inactive | inactive |
| Cc1cccc2[nH]c(-c3cccc(-c4cccc(NC(=O)Nc5ccsc5)c4)c3)nc12 | 41% | 15% | -3 | 102% (active) | inactive | inactive | inactive | inactive |
| CCOC(=O)c1c(CN2CCCC2)n(-c2ccccc2)c2cc(Br)c(O)cc12 | 53% (active) | -2% | -2 | 83% (active) | inactive | inactive | inactive | inactive |
| CN1CCC(Oc2cc(NC(=O)Nc3ccc(-c4ccncc4)c(Cl)c3)ccc2Cl)CC1 | 100% (active) | 23% | -5 | 99% (active) | inactive | inactive | inactive | inactive |
| Cc1ccc2cc(C3NC(=O)c4ccccc4N3)c(Cl)nc2c1 (stereo unspecified) | 38% | -6% | 1 | 91% (active) | inactive | inactive | inactive | inactive |
| CS(=O)(=O)c1ccccc1CNC(=O)c1ccc(-c2ccc(-c3nc4ccc(C(F)(F)F)cc4[nH]3)s2)cc1 | 76% (active) | 90% (active) | 9 | 96% (active) | inactive | inactive | inactive | inactive |
| FC(F)(F)c1ccc2nc(-c3ccc(-c4ccc(CNCCc5ccncc5)cc4)cc3)[nH]c2c1 | 100% (active) | 26% | 6 | 100% (active) | inactive | inactive | inactive | inactive |
| Oc1ccc(Cl)c2c1C(c1ccccc1)=NCC2 | 43% | -9% | -4 | 95% (active) | inactive | inactive | inactive | inactive |
| O=C(Nc1ccccc1-c1ccccc1)C1CCCN1C(=O)Nc1ccc(Cl)cc1 (stereo unspecified) | 90% (active) | -6% | -4 | 96% (active) | inactive | inactive | inactive | inactive |
| Nc1nccc2ccc(-c3cccc4ncccc34)cc12 | 94% (active) | 40% | -1 | 98% (active) | inactive | inactive | inactive | inactive |
| COc1ccccc1C1CCN(CCN2CCC(NC(=O)c3ccc(-c4ccc(C#N)cc4)cc3)CC2)CC1 | 42% | 31% | -5 | 99% (active) | inactive | inactive | inactive | inactive |
| COc1ccccc1Nc1nc(NC2CCN(C)CC2)cc(-c2cccc(C(F)(F)F)c2)n1 | 71% (active) | 100% (active) | -10 | 95% (active) | inactive | inactive | inactive | inactive |
| COc1cccc(OC)c1CN1CCC(N(C)CCCCCCCCN2CCC(OC(=O)Nc3ccccc3-c3ccccc3)CC2)CC1 | 100% (active) | 100% (active) | 1 | 99% (active) | inactive | inactive | inactive | inactive |
| CCOC(=O)C1=C(C)NC2=C(C(=O)CCC2)C1c1cn(Cc2ccc(Cl)cc2Cl)nc1-c1ccccc1 (stereo unspecified) | 96% (active) | -5% | -2 | 100% (active) | inactive | inactive | inactive | inactive |
| Cc1cc(N[C@@H](CC(C)C)C(=O)NCCCOC(C)C)nc(NCCc2ccc(F)cc2)n1 | 19% | 5% | -2 | 87% (active) | inactive | inactive | inactive | inactive |
| COc1ccc(Cn2ccc3c4c(N)nc(N)nc4ccc32)cc1 | 93% (active) | 90% (active) | 7 | 101% (active) | inactive | inactive | inactive | inactive |
| COc1ccccc1CCNc1nc(C)cc(N[C@@H](Cc2ccccc2)C(=O)NCc2cccc(F)c2)n1 | 86% (active) | 31% | -2 | 99% (active) | inactive | inactive | inactive | inactive |
| Cc1cc(NN=Cc2ccc(Cl)cc2)c2ccc(F)cc2n1 | 87% (active) | 6% | -2 | 100% (active) | inactive | inactive | inactive | inactive |
